Screening results deposited in PubChem BioAssay by National Center for Advancing Translational Sciences (NCATS).
An excerpt weighted towards active compounds, which were near 2.3% of everything screened.
AmpC no deterg: inhibitors of E. coli AmpC beta-lactamase without detergent; P00811; AmpC nitrocefin hydrolysis, absorbance 480 nm, 0.0001% Triton; Potency, µM (doses to about 57.1 µM), for the others: top-dose activity change, negative = inhibition, hits mostly inhibitors; 0.52% of 330,000 active;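 also: plate controls were no compound for no effect and no enzyme for full effect; nearly all actives have a fitted effect of over 20% in size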
Target sequence (P00811 whole entry, looked up): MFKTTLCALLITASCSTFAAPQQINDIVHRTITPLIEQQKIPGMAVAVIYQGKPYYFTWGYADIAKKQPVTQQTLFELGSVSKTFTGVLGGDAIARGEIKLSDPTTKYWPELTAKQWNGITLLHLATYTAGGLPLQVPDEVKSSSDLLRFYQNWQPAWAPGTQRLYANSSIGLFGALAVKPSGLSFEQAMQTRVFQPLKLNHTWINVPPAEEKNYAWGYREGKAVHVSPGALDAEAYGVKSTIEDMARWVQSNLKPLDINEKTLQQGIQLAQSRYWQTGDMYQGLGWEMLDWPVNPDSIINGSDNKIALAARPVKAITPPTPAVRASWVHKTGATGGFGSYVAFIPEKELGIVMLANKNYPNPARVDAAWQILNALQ
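AmpC (5.3 nM in the dispensed reagent) in 20 mM phosphate pH 7.0 with 0.01% (detergent screen) or 0.0001% Triton X-100 was preincubated with compounds for 15 min at room temperature. Nitrocefin was then added from an 800 uM solution, and hydrolysis was followed at 480 nm.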
Marburg entry inh: blocks Marburg virus binding to or entry into cells | Marburg virus pseudotyped entry inhibition, cell reporter | Potency, µM (doses to about 37.8 µM), inactives show at the top dose activity change, negative = inhibition, most hits filed as inhibitors | 1.8% of 300,000 active | AID 540276; calls by dose curve; tested in HEK293 cells
AMA1-RON2 inh: inhibitors of Plasmodium falciparum AMA1-RON2 interaction | AlphaScreen AMA1-biotinylated RON2 peptide binding | Potency, µM (doses to about 58.2 µM), without a hit: top-dose activity change, negative = inhibition, most hits filed as inhibitors | 0.2% of 360,000 active;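 also: 0% = vehicle wells and -100% = peptide control; nearly all actives have a fitted effect of over 45% in size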
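AMA1 (3D7) with his tag at 25 nM final met compounds first, then biotinylated RON2 peptide at 25 nM; detection used donor plus acceptor beads, 10 µg/mL apiece, read by AlphaScreen after 30 min at room temperature.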
AmpC detergent: inhibitors of E. coli AmpC beta-lactamase with detergent. P00811. AmpC hydrolysis of nitrocefin, absorbance 480 nm, 0.01% Triton. Potency, µM (series often up to 114 µM), inactives show at the highest dose activity change, negative = inhibition, actives largely listed as inhibitors. 0.041% of 370,000 active. AID 485294;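 also: 0% = no-compound wells and -100% = no-enzyme wells; nearly all actives have a fitted effect of over 25% in size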
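AmpC (5.3 nM in the dispensed reagent) in 20 mM phosphate pH 7.0 with 0.01% (detergent screen) or 0.0001% Triton X-100 was preincubated with compounds for 15 min at room temperature. Nitrocefin was then added from an 800 uM solution, and hydrolysis was followed at 480 nm.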
LASV entry inh: inhibitors of Lassa virus binding or cell entry; Lassa virus pseudotype entry inhibition, cell reporter; Potency, µM (doses to about 37.9 µM), for the others: top-dose activity change, negative = inhibition, actives largely listed as inhibitors; 1.2% of 300,000 active; calls by dose curve; tested in HEK293 cells; also: nearly all actives have a fitted effect of over 50% in size
Active calls of the source: *; ? = inconclusive; . = no result given; ! = not confirmed by another sample; [ ] = remark or other dose. Unless noted, calls follow the shape of the dose curve; as a rule, active = well fitted curve in the direction sought with a large enough effect; inconclusive = small, poorly fitted or top-dose-only effect, or another doubt; inactive = no such curve, though single readings can be large; an effect the other way counts as inactive or inconclusive. Unless noted, % is scaled to controls: 0 for no effect and ±100 for the full control effect; potency is read from the fitted curve at half-maximal effect.

SMILES	AmpC no deterg	Marburg entry inh	AMA1-RON2 inh	AmpC detergent	LASV entry inh
Cc1ccc(CNc2ccc(-c3nc(C(C)C)no3)cc2[N+](=O)[O-])cc1	.	0.0%[46.1 µM]	.	-6.9%	2.9%[46.1 µM]
CN(C)CCC=C1c2ccccc2CCc2ccccc21	21.6%	11.6µM*!	-12.2%	-9.5%	9.2µM*
CCc1ccc(C2C(C#N)=C(N)SC(N)=C2C#N)cc1	8.91µM*	0.8%	9.9%	-13.2%	5.8%
C[C@H]1CC[C@H]2C(=O)N(Cc3ccccc3)C[C@@H](O)CN2[C@H]1c1ccc(Br)cc1	.	-33.0%[14.2 µM]	.	.	.
COc1ccc(-n2cc(CNC(C)c3ccncn3)c(-c3cccc(F)c3)n2)cc1 (stereo not given)	-20.4%	?	14.1%	-6.7%	-3.7%
CCCCCc1ccc(OCCCC[n+]2ccc(C)cc2)c(CCCCC)c1	252.4%	?	-2.2%	-5.5%	4.47µM*
COc1ccc(Nc2nc(NC(C)(C)C)nc(N3CCCC3)n2)c(OC)c1	38.8%	5.17µM*	?	-7.0%	-20.9%
CC1Cc2ccccc2N1C(=O)NC1CC(=O)N(c2ccc3c(c2)OCCO3)C1 (stereo not given)	16.0%	?	-2.9%	-4.9%	-7.2%[46.1 µM]
COc1ccc(C)c2sc(N(Cc3cccnc3)C(=O)C3CCCCC3)nc12	.	.	.	-0.2%	2.2%[46.1 µM]
Cc1ccc(C)c(NC(=O)c2nc(S(C)(=O)=O)ncc2N(Cc2ccc(C(C)(C)C)cc2)Cc2ccco2)c1	.	?	.	12.2%	-23.3%[46.1 µM]
COc1ccc(NC(=O)CC2CCCC2)cc1S(=O)(=O)N1CCCCC1	-8.4%	-0.5%	-10.6%[11.6 µM]	?	10µM*
C#CCN1C(=O)[C@]2(O[C@H](COc3ccccc3)CC3=CCCC32)c2c(Br)cccc21 (stereo not given in full)	.	7.9%[14.2 µM]	.	.	.
Cc1ccc(C(=O)CC(=O)COc2ccc(Cl)cc2C)cc1	2.24µM*	-2.2%[46.1 µM]	97.3%	?	?
Cc1cc(=O)[nH]c2nnc(SCC(N)=O)n12	.	.	.	-6.3%	?
CC(C)c1cc(C(N)=O)c(NC(=O)c2cccc(COc3ccc(Cl)cc3)c2)s1	-34.5%	3.16µM*	-0.8%	?	?
COc1ccc(O[C@H]2C=C[C@@H](c3ccccc3)O[C@@H]2CO/N=C2/[C@H]3CCn4c(=O)n(-c5ccccc5)c(=O)n4[C@H]3[C@H](O)[C@@H]3O[C@H]23)cc1	.	4.6%[14.2 µM]	.	.	.
C[C@H](CCC(=O)OCc1cn(CC(=O)c2ccc(O)cc2)nn1)[C@H]1CC[C@H]2[C@@H]3CC[C@@H]4C[C@H](O)CC[C@]4(C)[C@@H]3C[C@H](O)[C@]12C	.	.	.	.	5.8%[46.1 µM]
Cc1[nH]c2ccc(F)cc2c(=O)c1SC(F)(F)[C@@H](F)C(F)(F)F	.	-13.6%	.	.	.
O=C(c1ccc2c(=O)n(CCc3ccccc3)c(=O)[nH]c2c1)N1CCN(c2ccccc2)CC1	-5.8%	9.6%[46.1 µM]	2.5%	3.4%	?
CN(c1ccccc1)S(=O)(=O)c1cccc(NC(=O)c2ccc(=O)[nH]n2)c1	2µM*	?	-13.9%	.	?
C=CCCC1(C(=O)c2ccccc2)C(=O)C(CC=C(C)C)=C(OC)C(CC=C(C)C)(CCC=C(C)C)C1=O (stereo not given)	.	-1.2%[14.2 µM]	.	.	?
Cc1cccc(NC(=O)CCN2CCN(c3ccccc3F)CC2)c1	.	.	.	-9.3%	0.3%[46.1 µM]
CC1CC(Nc2ccccc2)c2ccccc2N1C(=O)c1cccnc1 (stereo not given)	17.7%	?	-8.9%	?	-29.2%
COc1ccc(CC(=O)Nc2cccc(S(=O)(=O)N3CCCCCC3)c2)cc1OC	-31.1%	?	-11.0%	-10.0%	4.47µM*
Nc1cccc2c1C(=O)N(C(=O)/C=C/c1ccc(F)cc1)C2=O	-34.0%	3.16µM*	14.0%	-0.5%	11.2µM*
SMILES	AmpC no deterg	Marburg entry inh	AMA1-RON2 inh	AmpC detergent	LASV entry inh
Cc1nn(-c2ccc(F)cc2)c(-n2cccc2)c1C(=O)NCCCN1CCN(c2cccc(Cl)c2)CC1	.	.	.	-1.8%	-13.7%[46.1 µM]
Cc1cc2c(nc1C)CCCN2CC(O)CN1CCN(C)CC1 (stereo not given)	.	17.7%[14.2 µM]	.	.	.
CC(Nc1ccc2c(c1)OCCO2)C(=O)N1c2ccccc2CC1C (stereo not given)	-9.7%	-1.6%[46.1 µM]	-14.6%	2.8%	8.91µM*
CC(C)Oc1cccc(C(=O)C2CCCN(C(=O)c3cc(C(F)(F)F)[nH]n3)C2)c1 (stereo not given)	40.0%	-20.2%[46.1 µM]	24.2%	0.4%	12.6µM*
Cc1cc(C)cc(NC(=O)N2CCC(CN3CCc4ccccc4C3)CC2)c1	.	.	.	9.0%	-2.4%[46.1 µM]
COc1ccc(/C=N/NC(=O)c2cccnc2)cc1CN1CCc2cc(OC)c(OC)cc2C1C (stereo not given)	55.2%	-12.6%[46.1 µM]	5.2%	0.8%	13.2%
O=C(CCc1nc2ccccc2c(=O)[nH]1)N1CCN(C/C=C/c2ccccc2)CC1	133.6%	-19.2%	?	10.2%	-0.2%
Cc1cc2c(N=O)c(NO)ccc2[nH]1	-19.6%	1.41µM*	21.1%	8.1%	?
